# Laboratory results as given in PubChem BioAssay (Tox21).
# Where “and” joins values, the source holds several entries; their conditions need not be identical. Equal values may be shown once. Records with an inconclusive call do not appear. Entries that show only a call come without a potency. Some compounds were tested as several samples or in several runs, with calls that do not always agree. Calls of active or inactive are those of the source. Unless noted, calls follow the shape of the dose curve; as a rule, active = well fitted curve in the direction sought with a large enough effect in the repeat runs; inconclusive = weak or mixed curves; inactive = no such curve, though single readings can be large; an effect the other way counts as inactive or inconclusive.
# Assays:
# [1] = A CellTox Green Cytotoxicity Assay to monitor cytotoxicity in HepG2 cells - 0 hour (AID 1224882); also: nearly all actives have a fitted effect of over 35% in size
# How it was run: (§1)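 Read-out is fluorescence of a cyanine dye excluded from live cells that stains DNA of dead HepG2 cells, with signal proportional to cytotoxicity. Plates were read at 0, 8, 16, 24, 32 and 40 h after compound addition.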
# [2] = A CellTox Green Cytotoxicity Assay to monitor cytotoxicity in HepG2 cells - 32 hour (AID 1224883); also: nearly all actives have a fitted effect of over 50% in size; also: potency is read from the fitted curve at half-maximal effect
# How it was run: as §1
# [3] = A CellTox Green Cytotoxicity Assay to monitor cytotoxicity in HEK293 cells - 8 hour (AID 1224884); also: nearly all actives have a fitted effect of over 35% in size; also: potency is read from the fitted curve at half-maximal effect
# How it was run: (§2)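 Nonlytic real-time cytotoxicity: HEK293 + CellTox Green reagent plated, 5 h preincubation, pintool compound addition (23 nL in DMSO), 37 C for 40 h, fluorescence measured at successive time points.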
# [4] = qHTS RealTime-Glo MT Cell Viability Assay in HEK293 cells - 8 hour (AID 1224887); also: nearly all actives have a fitted effect of over 50% in size; also: potency is read from the fitted curve at half-maximal effect
# How it was run: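 Cells were seeded together with NanoLuc luciferase and a prosubstrate that viable cells reduce to a luciferase substrate. After a 5 h incubation at 37 C/5% CO2, compounds were added and luminescence was measured repeatedly during 40 h of treatment.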
# [5] = A CellTox Green Cytotoxicity Assay to monitor cytotoxicity in HEK293 cells - 16 hour (AID 1224888); also: nearly all actives have a fitted effect of over 35% in size; also: potency is read from the fitted curve at half-maximal effect
# How it was run: as §2
# [6] = qHTS RealTime-Glo MT Cell Viability Assay in HepG2 cells - 0 hour (AID 1224889); also: nearly all actives have a fitted effect of over 50% in size
# How it was run: (§3)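 Tox21 10K library screened in qHTS format on HepG2 cells carrying RealTime-Glo reagents. Compounds were added after a 5 h preincubation, and the luminescent signal from continuous culture was measured repeatedly during 40 h treatment.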
# [7] = A CellTox Green Cytotoxicity Assay to monitor cytotoxicity in HepG2 cells - 8 hour (AID 1224890); also: nearly all actives have a fitted effect of over 45% in size; also: potency is read from the fitted curve at half-maximal effect
# How it was run: as §1
# [8] = qHTS assay to identify small molecule antagonists of the estrogen receptor alpha (ER-alpha) signaling pathway using the BG1 cell line in the presence of 0.1 nM 17-beta-estradiol - cell viability counter screen (AID 1259241); also: nearly all actives have a fitted effect of over 40% in size
# How it was run: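 Cells were plated and left 24 hr, compounds in DMSO were pinned in, 17beta-estradiol was added to 0.1 nM final, and after 22 hr CellTiter-Fluor reagent was added for 30 min before fluorescence was read.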
# [9] = qHTS assay to identify small molecule antagonists of the androgen receptor (AR) signaling pathway using the MDA cell line in the presence of 0.5 nM R1881 - cell viability counter screen (AID 1259242); also: nearly all actives have a fitted effect of over 45% in size
# How it was run: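 Counter screen for cytotoxicity run in the same wells as the AR antagonist reporter screen: MDA-kb2 cells were treated 16 hr with test compounds and 0.5 nM R1881, then live-cell protease activity was measured by fluorescence.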
# [10] = target: Estrogen receptor (Homo sapiens) (UniProt P03372); assay: qHTS assay to identify small molecule antagonists of the estrogen receptor alpha (ER-alpha) signaling pathway using the BG1 cell line in the presence of 0.1 nM 17-beta-estradiol (AID 1259244); also: nearly all actives have a fitted effect of over 50% in size; also: potency is read from the fitted curve at half-maximal effect
# Estrogen receptor (Homo sapiens), sequence (P03372 whole entry, looked up): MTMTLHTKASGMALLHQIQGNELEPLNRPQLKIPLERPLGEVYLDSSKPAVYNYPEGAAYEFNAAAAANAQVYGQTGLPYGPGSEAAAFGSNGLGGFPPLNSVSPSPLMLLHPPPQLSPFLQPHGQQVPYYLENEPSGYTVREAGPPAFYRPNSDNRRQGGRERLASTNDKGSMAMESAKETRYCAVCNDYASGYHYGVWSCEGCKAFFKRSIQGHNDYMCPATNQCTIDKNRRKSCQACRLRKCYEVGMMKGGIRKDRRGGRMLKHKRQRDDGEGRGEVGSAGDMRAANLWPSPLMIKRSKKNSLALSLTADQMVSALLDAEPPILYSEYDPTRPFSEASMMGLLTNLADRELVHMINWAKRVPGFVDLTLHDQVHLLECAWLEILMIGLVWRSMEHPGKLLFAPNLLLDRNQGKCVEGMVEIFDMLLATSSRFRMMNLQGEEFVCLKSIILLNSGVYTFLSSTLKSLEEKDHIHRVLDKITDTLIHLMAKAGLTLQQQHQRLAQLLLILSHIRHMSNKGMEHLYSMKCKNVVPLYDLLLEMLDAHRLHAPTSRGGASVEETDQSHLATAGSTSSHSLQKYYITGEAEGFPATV
# How it was run: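 Cells: VM7Luc4E2, endogenous ER-alpha, 4x ERE-luc stable. Pre-culture 5 d, phenol red-free, charcoal-stripped FBS. Plated 24 h, compound + E2 0.1 nM final, 22 h 37C/5% CO2. Readout ONE-Glo luminescence.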
# [11] = qHTS assay to identify small molecule phospholipidosis (PLD) inducers (AID 1259344; active = well fitted curve in the direction sought with a large enough effect; an effect the other way counts as inactive or inconclusive)
# How it was run: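 Fluorescent phospholipid staining (LipidTOX Red) measured by automated microscopy in fixed HepG2 cells after 24 h treatment; nuclei counterstained with Hoechst 33342; amiodarone as reference inducer.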
# [12] = qHTS assay to identify small molecule HDAC inhibitors (AID 1259364); also: top concentration of the series differs between compounds; nearly all actives have a fitted effect of over 45% in size
# How it was run: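 Luminescence from a cell-permeant luminogenic class I/II HDAC substrate reports endogenous deacetylase activity in intact HCT-116 cells treated with compounds for 2 h.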
# [13] = qHTS assay to identify small molecule antagonists of the sonic hedgehog signaling (Shh) pathway - cell viability counter screen (AID 1259367); also: nearly all actives have a fitted effect of over 55% in size; also: potency is read from the fitted curve at half-maximal effect
# How it was run: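 Using CellTiter-Fluor, viability of Gli1-Luc reporter 3T3 cells is read by fluorescence in the wells used for the Shh luciferase assay. Treatment lasts 23 hr with conditioned medium, then reagent 1 hr at 37C.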
# [14] = qHTS assay to identify small molecule agonists of the sonic hedgehog signaling (Shh) pathway (AID 1259368; calls by dose curve;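 also: NIH/3T3-derived 3T3Gli1-Luc cells carrying a stable Gli1-driven firefly luciferase reporter; series mostly up to about 92 µM; nearly all actives have a fitted effect of over 15% in size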)
# How it was run: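 3T3Gli1-Luc (NIH/3T3 clone, stable Gli1-Luc); 4 hr pre-incubation, then cpd in DMSO 24 hr, 37 C/5% CO2; luciferase reagent 30 min RT; luminescence.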
# [15] = qHTS assay to identify small molecule antagonists of the sonic hedgehog signaling (Shh) pathway (AID 1259369; calls by dose curve; also: nearly all actives have a fitted effect of over 45% in size; also: potency is read from the fitted curve at half-maximal effect)
# How it was run: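 3T3Gli1-Luc, conditioned-medium-stimulated, 24hr cpd, 37C/5% CO2; Gli1-driven firefly Luc luminescence after 30min RT with luciferase reagent. Cells plated 4hr before cpd.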
# [16] = target: Androgen receptor (Homo sapiens) (UniProt P10275); assay: qHTS assay to identify small molecule antagonists of the androgen receptor (AR) signaling pathway using the MDA cell line in the presence of 0.5 nM R1881 (AID 1259243); also: nearly all actives have a fitted effect of over 50% in size; also: potency is read from the fitted curve at half-maximal effect
# Androgen receptor (Homo sapiens), sequence (P10275 whole entry, looked up): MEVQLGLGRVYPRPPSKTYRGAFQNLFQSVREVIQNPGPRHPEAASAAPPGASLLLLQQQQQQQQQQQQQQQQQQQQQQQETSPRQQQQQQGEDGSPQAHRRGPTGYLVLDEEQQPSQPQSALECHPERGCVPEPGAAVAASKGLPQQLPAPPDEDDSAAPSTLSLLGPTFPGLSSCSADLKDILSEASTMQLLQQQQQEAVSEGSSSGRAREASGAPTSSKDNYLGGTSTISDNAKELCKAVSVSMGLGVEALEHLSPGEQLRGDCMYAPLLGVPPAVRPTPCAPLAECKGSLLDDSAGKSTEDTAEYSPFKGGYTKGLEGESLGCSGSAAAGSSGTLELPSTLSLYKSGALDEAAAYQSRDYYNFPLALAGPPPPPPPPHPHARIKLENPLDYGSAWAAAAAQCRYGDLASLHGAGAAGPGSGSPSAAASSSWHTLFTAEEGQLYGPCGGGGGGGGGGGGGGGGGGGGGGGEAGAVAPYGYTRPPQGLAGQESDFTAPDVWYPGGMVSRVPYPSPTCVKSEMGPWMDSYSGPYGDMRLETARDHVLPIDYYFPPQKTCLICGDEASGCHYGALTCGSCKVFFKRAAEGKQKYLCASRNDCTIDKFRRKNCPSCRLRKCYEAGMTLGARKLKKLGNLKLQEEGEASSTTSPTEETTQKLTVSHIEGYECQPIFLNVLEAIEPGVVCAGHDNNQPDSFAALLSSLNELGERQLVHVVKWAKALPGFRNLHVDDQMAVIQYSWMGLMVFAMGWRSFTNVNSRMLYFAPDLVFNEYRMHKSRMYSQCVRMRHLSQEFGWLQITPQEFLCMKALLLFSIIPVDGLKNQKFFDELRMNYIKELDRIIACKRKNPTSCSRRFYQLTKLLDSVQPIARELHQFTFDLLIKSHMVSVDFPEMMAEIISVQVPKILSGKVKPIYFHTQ
# How it was run: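 Luciferase luminescence is the read-out: compounds are tested for suppressing 0.5 nM R1881-driven MMTV reporter activity in MDA-kb2 cells after 16 hr at 37C.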
# [17] = qHTS assay to identify small molecule HDAC inhibitors - cell viability counter screen (AID 1259365)
# How it was run: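 Counter screen in wild-type HCT-116 cells: compounds dissolved in DMSO are pin-transferred onto overnight-plated cells and left 2hr at 37C. ATP-based CellTiter-Glo luminescence then measures viable cells.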
# [18] = qHTS assay to identify small molecule agonists of the sonic hedgehog signaling (Shh) pathway - cell viability counter screen (AID 1259366); also: nearly all actives have a fitted effect of over 50% in size; also: potency is read from the fitted curve at half-maximal effect
# How it was run: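 Cells are plated at 2,000 per well and left 4hr at 37C, 5% CO2 before compound addition. After 23hr of treatment, CellTiter-Fluor reagent is added for 1hr at 37C and fluorescence is measured.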
# [19] = qHTS RealTime-Glo MT Cell Viability Assay in HEK293 cells - 24 hour (AID 1224886); also: nearly all actives have a fitted effect of over 50% in size; also: potency is read from the fitted curve at half-maximal effect
# How it was run: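 Luminescence generated by NanoLuc from substrate produced by living HEK293 cells served as the viability signal. Each value reflects the reading at its stated time point during continuous 40 h compound exposure at 37 C.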
# [20] = qHTS RealTime-Glo MT Cell Viability Assay in HepG2 cells - 16 hour (AID 1224885); also: nearly all actives have a fitted effect of over 50% in size; also: potency is read from the fitted curve at half-maximal effect
# How it was run: as §3
Compound,Potency [1],Potency [2],Potency [3],Potency [4],Potency [5],Potency [6],Potency [7],Potency [8],Potency [9],Potency [10],Potency [11],Potency [12],Potency [13],Potency [14],Potency [15],Potency [16],Potency [17],Potency [18],Potency [19],Potency [20]
CCn1cc(C(=O)O)c(=O)c2cc(F)c(N3CCNC(C)C3)c(F)c21 (stereo not drawn),inactive,inactive,inactive,inactive,inactive,inactive,inactive,inactive,inactive,inactive,inactive,inactive,inactive,inactive,inactive,–,–,–,–,–
CCc1ccc(C(c2ccc(CC)cc2)C(Cl)Cl)cc1,inactive,inactive,inactive,inactive,inactive,inactive,–,inactive,inactive,inactive,–,inactive,inactive,inactive,inactive,49.3 µM (active),inactive,inactive,–,–
COc1cc(C(=S)N2CCOCC2)ccc1O,inactive,inactive,inactive,inactive,inactive,inactive,–,–,inactive,inactive,inactive,inactive,inactive,inactive,inactive,inactive,–,inactive,inactive,–
Cc1cccc2n[nH]nc12,inactive,inactive,inactive,inactive,–,inactive,–,inactive,inactive,–,–,inactive,inactive,inactive,inactive,–,–,–,inactive,–
Nc1ccc2cc3ccccc3cc2c1,inactive,inactive,inactive,inactive,inactive,–,inactive,inactive,inactive,inactive,–,–,–,–,inactive,–,inactive,–,inactive,–
CCOC(=O)C(C)C(C)=O (stereo not drawn),inactive,inactive,–,inactive,inactive,inactive,inactive,inactive,inactive,–,–,inactive,inactive,inactive,inactive,–,inactive,inactive,inactive,inactive
CCCOC(=O)c1cc(O)c(O)c(O)c1,inactive,inactive,inactive,–,inactive,inactive,inactive,inactive,inactive,inactive,inactive,inactive,inactive,inactive,12.1 µM (active),–,inactive,43.1 µM (active),–,–
CCN(CC)CCOc1ccc(/C(=C(\Cl)c2ccccc2)c2ccccc2)cc1,inactive,17.7 µM (active) and 21.3 µM (active),39.7 µM (active) and inactive,12.6 µM (active) and 21.3 µM (active),35.4 µM (active),–,–,–,–,–,–,inactive,inactive,inactive,17.6 µM (active),–,–,–,12.6 µM (active) and 21.3 µM (active),–
Oc1ccc(Cl)cc1Cc1cc(Cl)ccc1O,inactive,inactive,–,25 µM (active) and inactive,inactive,inactive,inactive,inactive,–,44.1 µM (active) and 68.6 µM (active),inactive,inactive,55.5 µM (active) and 43.3 µM (active) and inactive,inactive,15.6 µM (active) and 21.7 µM (active),13.9 µM (active) and 27.3 µM (active) and 23.7 µM (active),inactive,62.3 µM (active) and inactive,22.3 µM (active) and 43.6 µM (active),inactive
CCCCCCCCCCCCc1ccccc1O,inactive,19.5 µM (active),–,43.1 µM (active) and 38.9 µM (active),43.1 µM (active) and 38.9 µM (active),inactive,inactive and 21.9 µM (active),inactive,–,inactive and 61.1 µM (active),–,inactive,60.3 µM (active) and 61.1 µM (active),inactive,67.7 µM (active) and 34.4 µM (active),30.2 µM (active) and 24.3 µM (active),inactive,60.3 µM (active) and 61.1 µM (active),43.1 µM (active) and 49 µM (active),inactive and 34.7 µM (active)
